Data on 28 molecules can be found in PubChem BioAssay (EPA / NIEHS).

Several values for one entry are separate records, joined by “and”; a condition that tells them apart may be missing. Equal values may be shown once. Some structures have more than one record in an assay (separate samples or runs), and their calls can disagree. Activity calls are given as the source filed them. The calls were made as follows: active = hit-call score of the fitted dose curve at least 0.9, where 1 is the maximum; inactive = score below 0.9.

The term AC50 denotes the concentration giving half of the maximal activity seen.

A short description of this assay: CCTE_Mundy_HCI_Cortical_NOG_NeuriteCount: CCTE's Neurite Outgrowth Assay in rat cortical cells for Neurite Count, Mundy Lab (AID 2284212).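 Also: cells fixed about two days after chemical exposure began.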 The procedure: CCTE_Mundy_HCI_Cortical_NOG is a multiplexed, cell-based-readout assay that uses rat primary cortical cells with measurements taken at 50.33 hours after chemical dosing in a microplate: 96-well plate.CCTE_Mundy_HCI_Cortical_NOG_NeuriteCount is one of four components of the CCTE_Mundy_HCI_Cortical_NOG assay. It measures neurite outgrowth related to the number of neurites using High Content Imaging of fluorescently labelled markers.[…] Using a type of morphology reporter, loss -of-signal activity can be used to understand developmental effects.
Exposure starts 2 hours post-plating by adding 10 ul of the working solution to 90 ul of media in the wells for a 1/10 dilution. Forty-eight hours after chemical treatment cells are fixed by direct addition of 100 ul of warm (37C) Dulbecco's phosphate buffered saline (DPBS) fixative solution containing 8% paraformaldehyde, 8% sucrose, and 0.1% of 3 mg/ml Hoechst 33342 into each well. Primary antibodies are prepared by dilution in Immunocytochemical Staining Buffer (ISB), 10X Dulbecco's PBS, 0.1% Saponin, 5% Bovine Serum Albumin, 0.5% NaN3 (Sodium Azide) and betaIII-tubulin (rabbit anti-betaIII-tubulin, 1:800) followed by Alexa Fluor-488 secondary (1:500) to label neuronal cell bodies and neurites. A Cellomics ArrayScan VTi HCS Reader is used for automated image acquisition and analysis of neurite outgrowth.
`CCOP(=S)(OCC)Oc1ccc2c(C)c(Cl)c(=O)oc2c1`: the AC50 was 89.6 µM (active).

Take `CSC1=N[C@@](C)(c2ccccc2)C(=O)N1Nc1ccccc1`: the molecule was called inactive.

For the molecule `CCOP(=S)(OCC)Oc1ccc([N+](=O)[O-])cc1`, the half-maximal activity concentration (AC50) is 23.7 µM (active).

Turning to `COP(=O)(OC)OC(Br)C(Cl)(Cl)Br` (centres undefined), the concentration at half-maximal activity (AC50) is 31.5 µM (active) and 30.7 µM (active).

As to `CC[C@H](C)[C@H]1O[C@]2(C=C[C@@H]1C)C[C@@H]1C[C@@H](C/C=C(\C)[C@@H](O[C@H]3C[C@H](OC)[C@@H](O[C@H]4C[C@H](OC)[C@@H](NC)[C@H](C)O4)[C@H](C)O3)[C@@H](C)/C=C/C=C3\CO[C@@H]4[C@H](O)C(C)=C[C@@H](C(=O)O1)[C@]34O)O2`, the concentration at half-maximal activity (AC50) is 1.47 µM (active) and 1.53 µM (active).

For `C=C(C)[C@H]1Cc2c(ccc3c2O[C@@H]2COc4cc(OC)c(OC)cc4[C@@H]2C3=O)O1`, the AC50 was 0.053 µM (active).

Regarding `S=C1NCCN1`, the molecule was classed as inactive.

Regarding `COP(=O)(OC)C(O)C(Cl)(Cl)Cl` (centres undefined), the call was inactive.

In the case of `CC(=NC#N)N(C)Cc1ccc(Cl)nc1`, the result was inactive.

`CC(C)N(C(=O)SCC(Cl)=C(Cl)Cl)C(C)C`: the molecule was called inactive.

For `C[N+]1(C)CCCCC1`, the outcome was inactive.

In the case of `CCOP(=S)(Oc1cnc(C(C)(C)C)nc1)OC(C)C` (centres undefined), the half-maximal activity concentration (AC50) is 26.4 µM (active) and the result was inactive.

As to `CC1=NNC(=O)N(/N=C/c2cccnc2)C1`, the call was inactive.

Consider `CCOP(=O)(SC(C)CC)N1CCSC1=O` (centres undefined), for which the molecule was classed as inactive.

For the molecule `CN1COCN(Cc2cnc(Cl)s2)C1=N[N+](=O)[O-]`, the result was inactive.

Turning to `CCOP(=S)(OCC)Oc1cc(C)nc(C(C)C)n1`, the result was inactive.

Take `CCOC(=O)CC(SP(=O)(OC)OC)C(=O)OCC` (centres undefined): the outcome was inactive.

Turning to `CCOP(=O)(OCC)Oc1cc(C)nc(C(C)C)n1`, the call was inactive.

For the molecule `CCCCSP(=O)(SCCCC)SCCCC`, the AC50 is 77.8 µM (active) and 49.9 µM (active).

Turning to `CCOP(=S)(OCC)OC(Cl)C(Cl)(Cl)Cl` (centres undefined), the AC50 is 75.7 µM (active) and 31.8 µM (active).

For the molecule `CON=C(C(=O)OC)c1ccccc1CON=C(C)c1cccc(C(F)(F)F)c1`, the AC50 is 1.2 µM (active).

`O=[N+]([O-])c1cc(C(F)(F)F)c(Cl)c([N+](=O)[O-])c1Nc1ncc(C(F)(F)F)cc1Cl`: the AC50 was 1.44 µM (active).

Consider `CN(C)[C@@H]1C(=O)C(C(N)=O)=C(O)[C@@]2(O)C(=O)C3=C(O)c4c(O)cccc4[C@@](C)(O)[C@H]3[C@H](O)[C@@H]12`, for which the outcome was inactive.

For the molecule `CCCSP(=O)(OCC)Oc1ccc(Br)cc1Cl` (centres undefined), the molecule was classed as inactive.

For `COP(=O)(NC(C)=O)SC` (centres undefined), the molecule was called inactive.

Take `CCCSP(=O)(OCC)SCCC`: the outcome was inactive.

In the case of `CCOP(=S)(OCC)SCCSCC`, the call was inactive.

With `CCOP(=O)(NC(C)C)Oc1ccc(SC)c(C)c1` (centres undefined), the molecule was classed as inactive.
